Laboratory results: PubChem BioAssay (NCATS)
Records with an inconclusive call do not appear. Activity calls are given as the source filed them. Calls follow the shape of the dose curve; as a rule, active = well fitted inhibition curve with a large enough effect; inconclusive = small, poorly fitted or top-dose-only effect, or effect the other way; inactive = flat fitted curve, though single readings scatter.

Test: qHTS for Inhibitors of Plasmodium falciparum (CP250) proliferation (AID 504320);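 also: plate controls were DMSO vehicle for no effect and 0.29 µM artemisinin control for full effect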
Details: P. falciparum CP250 in erythrocytes, SYBR Green DNA, 72 h; series mostly up to 6.7 µM; activity change, negative = inhibition: at the top concentration
How it was run: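 Parasite growth measured as SYBR Green DNA fluorescence (ex 485, em 535 nm) after overnight lysis following 72 h culture at 37 °C, 0.3% parasitemia, 2.5% hematocrit. Values normalized against DMSO and 0.29 uM artemisinin controls, with plate-stack correction.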

Activity change, negative = inhibition, inactive:
Cc1ccc(S(=O)(=O)N[C@@H]2COC(=O)[C@@H](C)COC(=O)CC=C[C@H]2C)cc1 2.71%
COC/C=C/C1=CC2=CC(=O)C(C)(OC(=O)c3cnc4ccccc4n3)C(=O)C2=CN1c1ccccc1 (centres undefined) -0.779%
CCOC(=O)CN1C(=O)N[C@@H](c2cccs2)C(C(=O)OC)=C1C 3.68%
COC(=O)C1=C(C)N(Cc2ccccc2)C(=O)N[C@H]1c1ccco1 2.75%
COC(=O)C1=C(C(=O)OC)[C@@H]2N(C)c3ccccc3[C@@]23C[C@@H](C(=O)OC)N(S(=O)(=O)c2ccc(C)cc2)C3=N1 5.41%
COC(=O)CCC(=O)OC1(C)C(=O)C2=CN(CC3CC3)C(c3ccc(OC)cc3)=CC2=C(Br)C1=O (centres undefined) -6.44%
CCOC(=O)NN=C1C[C@@H](O)[C@@H](O)[C@@H]2[C@H]3C(=O)N([C@@H](C)c4ccccc4)C(=O)[C@@H]3CC[C@@H]12 -1.3%
CC1(OC(=O)CCc2ccccc2)C(=O)C=C2C=C(c3ccc(C#N)cc3)N(CCc3ccccn3)C=C2C1=O (centres undefined) 0.874%
COC(=O)CCCC1=CC2=CC(=O)C(C)(OC(=O)c3cccs3)C(=O)C2=CN1c1ccc(CO)cc1 (centres undefined) 4.68%
CC1(OC(=O)c2ccc(Cl)nc2)C(=O)C=C2C=C(C3CC3)OC=C2C1=O (centres undefined) 6.5%
COCCN1C(=O)N(C)[C@@H](c2ccccc2)C(C(C)=O)=C1C 1.27%
COC/C=C/C1=CC2=CC(=O)C(C)(OC(=O)c3cnc4ccccc4n3)C(=O)C2=CN1C1CC1 (centres undefined) -0.336%
C[C@H]1Cc2c(-c3ccccc3)nc3c(c2CO1)CN(C(=O)C1CC1)CC3 0.234%

Potency, inactive:
CCCCc1nc2c(c3c1C[C@H](C)OC3)CN(C(=O)NCc1ccco1)CC2
